In all, about 95,000 compounds went through this assay and about 460 (0.48%) were called active.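 Rule for the calls: active = inhibition above the batch mean plus 3 SD, with images confirmed as a hit by eye (cut at about 37% in these data); inconclusive = inhibition above that limit but hit not confirmed in images; inactive = inhibition not above that limit.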 This excerpt belongs to a sample that is enriched for actives.
Assay: blockers of endothelial VCAM-1 upregulation by TNFa – imaging, HUVEC, TNFa stimulus, immunofluorescence, primary screen (AID 802);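 note: 0% = TNF-stimulated DMSO wells and 100% = unstimulated control wells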
Settings: HUVEC TNFa-induced VCAM-1 immunofluorescence, high-content imaging; at 2 µM; stronger effect = higher value
With `O=C(c1ccc(Cl)cc1)c1cnc(Nc2ccccc2)s1` the inhibition was 4.4% (inactive). For `c1ccc(CSc2nnc(-c3ccco3)n2Cc2ccccc2)cc1`, the inhibition was -1.6% (inactive). In the case of `S=C(NCc1cccs1)Nc1ccc(Cl)cc1`, the inhibition is reported as -27.9% (inactive). For `CCn1c2ccccc2c2cc(NC(=O)C/C(C)=N/NC(=O)c3ccccc3N)ccc21`, the inhibition was 1.3% (inactive). In the case of `CC(C)=CC(=O)Nc1nnc(-c2ccc(F)cc2)s1`, the inhibition is reported as 6.5% (inactive). For `CCCNC(=S)NC1CC2CCCC(C1)N2CC(C)C` (stereo not given), the inhibition was 5.3% (inactive). For `O=S(=O)(c1cccc(S(=O)(=O)N2CCC(n3nnc4ccccc43)CC2)c1)N1CCCCC1`, the inhibition was -12.3% (inactive). With `c1ccc(-n2nnnc2NC2CCCCCC2)cc1` the inhibition was -15.1% (inactive). For `Cc1ccccc1NC(=S)Nc1cccc([N+](=O)[O-])c1`, the inhibition was -16.9% (inactive). For `Cc1ccc(C2C(C#N)C(C#N)N3CCCN23)cc1` (stereo not given), the inhibition was -8% (inactive). With `CC(O)CN(Cc1ccc(Cl)cc1)CC(C)O` (stereo not given) the inhibition was -2.6% (inactive). In the case of `O=[N+]([O-])c1ccc(NCCCN2CCOCC2)c(Cl)c1`, the inhibition is reported as -2.6% (inactive). In the case of `NC(=O)COc1ccc(/C=N/NC(=O)C2CCCN2S(=O)(=O)c2ccc(Cl)cc2)cc1` (stereo not given), the inhibition is reported as 17.1% (inactive). In the case of `CC1(C)CC(CC(=O)O)C(=O)O1` (stereo not given), the inhibition is reported as 20.1% (inactive). For `Cc1ccc(C2(C(F)(F)F)N=C3Sc4cc(C)cc(C)c4N3C(=O)N2)cc1` (stereo not given), the inhibition was 7.1% (inactive). In the case of `Cc1nc([N+](=O)[O-])nn1C12CC3CC(CC(Br)(C3)C1)C2`, the inhibition is reported as 11.3% (inactive). With `CSc1nc(N(C)NC(=O)c2cccc(C)c2)c2ccccc2n1` the inhibition was 83.3% (active). With `Cc1nnc(SCc2nc3ccccc3nc2C)s1` the inhibition was -5.5% (inactive). In the case of `CC(=O)Nc1ccccc1OC(=O)N1CCOCC1`, the inhibition is reported as -16.3% (inactive). For `O=c1c([N+](=O)[O-])cc(C(F)(F)F)cn1Cc1cccc(Cl)c1`, the inhibition was 3.2% (inactive). For `CCN(CC)CCn1c(=S)[nH]c2ncccc2c1=O`, the inhibition was 11% (inactive). In the case of `COc1ccc(CC(=O)Nc2ccc(-c3nnc(-c4ccc(C)cc4)o3)cc2)cc1`, the inhibition is reported as -1.2% (inactive). For `O=c1[nH]c(CSc2ncc(-c3ccc(F)cc3)n2Cc2ccco2)nc2ccccc12`, the inhibition was -0.9% (inactive). With `Cc1cc(Oc2ccccc2)nc(N2CCOCC2)n1` the inhibition was 0.8% (inactive). In the case of `CN(CC#CCC(c1ccccc1)c1ccccc1)C(C)(C)C`, the inhibition is reported as 5.2% (inactive). For `Cc1cccc(N=C2NC(=O)CS2)c1C`, the inhibition was 97.1% (active). With `Cc1ccc(-c2nc3ccccc3[nH]2)cc1N` the inhibition was 4.2% (inactive). With `CC(C)c1nc(N2CCOCC2)c(C#N)c2c1COC(C)(C)C2` the inhibition was -40.7% (inactive). For `Cc1cc(=O)oc2cc(OCC3CC(c4ccccc4Cl)=NO3)ccc12` (stereo not given), the inhibition was 59.7% (active). For `COc1cccc(NC(=O)Cc2ccc(C)cc2)c1`, the inhibition was 3.7% (inactive). In the case of `Cc1c(NC(=O)/C=C/C(=O)O)cccc1[N+](=O)[O-]`, the inhibition is reported as 3.3% (inactive). For `CCNC(=O)c1sccc1-n1cccc1`, the inhibition was 32% (inactive). In the case of `CCC1(CC)NC(=O)N(CC(=O)OCC(=O)Nc2ccc(C(F)(F)F)cc2)C1=O`, the inhibition is reported as 9.5% (inactive). For `O=C(Cc1ccc(-n2c(=O)[nH]c3ccccc3c2=O)cc1)N1CCN(c2cccc(Cl)c2)CC1`, the inhibition was 1.3% (inactive). With `Cc1cccc(C)c1NC1=NC(=S)N(c2ccc(N(C)C)cc2)C1(C)C` the inhibition was -2.5% (inactive). For `CCOC(=O)c1c(N=CN(C)C)c(C#N)c2n1CCCC2`, the inhibition was 8.7% (inactive). For `CC1(C)Cc2c(C#N)c(SCc3nc4ccccc4[nH]3)nc(N3CCOCC3)c2CO1`, the inhibition was 7.1% (inactive). In the case of `CCC(=O)Nc1ccc2nc(C)n(Cc3ccccc3Cl)c(=O)c2c1`, the inhibition is reported as -5.1% (inactive). With `CSCc1cc(N2CCOCC2)nc(SCc2ccc(Cl)cc2Cl)n1` the inhibition was 5.1% (inactive). For `Cc1ccc(C(=O)c2c(NC(=O)c3ccncc3)sc3c2CCCC3)cc1`, the inhibition was 3% (inactive). For `CCOC(=O)C(=O)Nc1nc(-c2ccccc2)c(CC)s1`, the inhibition was 4.9% (inactive). In the case of `Cc1cccc(-n2cnc(C(=O)Nc3cccnc3)c2)n1`, the inhibition is reported as -5.1% (inactive). For `CC1CC(C)CN(S(=O)(=O)c2cccc(C(=O)N3C(=O)c4cccc(N)c4C3=O)c2)C1` (stereo not given), the inhibition was -20.1% (inactive). With `COCCNC(=O)c1onc(CSc2cccc(C)c2)c1C(=O)O` the inhibition was 13.5% (inactive). For `COc1cc(C(=O)N2CCN(C/C=C/c3ccccc3)CC2)cc(OC)c1C`, the inhibition was -10.4% (inactive). In the case of `c1ccc(Nc2nc(N3CCOCC3)c3ccccc3n2)cc1`, the inhibition is reported as -8.6% (inactive). For `CC1=NN(Cc2ccccc2)C(=O)/C1=C/c1ccc(N(C)C)cc1`, the inhibition was 3.7% (inactive). With `COc1ccc2oc(C)c(NC(C)=O)c2c1` the inhibition was 0.3% (inactive). For `COC(=O)c1cc(OC)c(OC)cc1NC(=O)CSc1ccc(C)cc1`, the inhibition was -25% (inactive). In the case of `O=C(Cn1cnc2ccccc2c1=O)NCC1COc2ccccc2O1` (stereo not given), the inhibition is reported as 0.5% (inactive). In the case of `Cc1cccc2c(=O)n3c(nc12)CCCCC3`, the inhibition is reported as 13.3% (inactive). With `CCc1ccc(/C=N/NC(=O)c2ccc(OC3CCCC3)cc2)s1` the inhibition was -3.5% (inactive). With `CC(C)c1ccc(/C=C/C(=O)NNC(=O)c2cccnc2)cc1` the inhibition was -5.5% (inactive). In the case of `S=c1nccc(-c2cc(Cl)sc2Cl)[nH]1`, the inhibition is reported as 2% (inactive). In the case of `Cc1ccc(NC(=S)Nc2ncccc2C)c(C)c1`, the inhibition is reported as 2.5% (inactive). For `Cc1ccc(/C=N/NC(=O)c2sccc2OCc2ccc(F)cc2)cc1`, the inhibition was 4% (inactive). In the case of `C=CCn1c(SCC(=O)c2ccc(Br)cc2)nnc1C(C)NC(=O)Cc1ccc(OC)cc1` (stereo not given), the inhibition is reported as 12.4% (inactive). For `COc1ccccc1NC(=O)C1CCCN(c2cc(C)nc3ncnn23)C1` (stereo not given), the inhibition was 3.1% (inactive). In the case of `CCc1ccc(Nc2ncc3c(n2)CC(c2ccco2)CC3=O)cc1` (stereo not given), the inhibition is reported as -20.6% (inactive). With `CCC(=O)Nc1cccc(NC(=O)c2cccnc2)c1` the inhibition was 7.8% (inactive). For `CCCN(Cc1cc2cccc(C)c2[nH]c1=O)S(C)(=O)=O`, the inhibition was -13.9% (inactive). In the case of `COc1ccc(C(C(=O)NCc2ccccc2)N(Cc2cccs2)C(=O)c2cnccn2)cc1` (stereo not given), the inhibition is reported as 2.9% (inactive). In the case of `O=C(CN1CCSCC1)N/N=C/c1ccc(F)cc1`, the inhibition is reported as -11.6% (inactive). In the case of `CC(C)(C)c1cc2cccnc2n1Cc1ccccc1`, the inhibition is reported as 9.9% (inactive). With `O=C(Nc1ccc(Cl)cc1)c1ccsn1` the inhibition was -10% (inactive). In the case of `COc1cc(/C=N/NC(=O)Nc2ccccc2)ccc1OCCOc1ccccc1C`, the inhibition is reported as 51.1% (active). For `O=C(CSCc1ccccc1Cl)NNC(=O)c1ccccc1`, the inhibition was 2.9% (inactive). For `Cc1ccccc1CS(=O)(=O)CC1(O)CCN(C(=O)c2cccc(C(F)(F)F)c2)CC1`, the inhibition was -2% (inactive). In the case of `CC(CNC(=O)c1ccc(Br)o1)NC(=O)c1ccc(Br)o1` (stereo not given), the inhibition is reported as -12.4% (inactive). For `O=C(c1ccccn1)c1ncc(C(F)(F)F)cc1Cl`, the inhibition was 2.2% (inactive). With `O=C1CSC(c2cccc(F)c2)N1c1ccc(O)cc1` (stereo not given) the inhibition was -1.8% (inactive). For `COc1ccc(CCN(Cc2cc3cccc(C)c3[nH]c2=O)C(=O)N2CCCC2)cc1OC`, the inhibition was 91.4% (active). With `O=C(Nc1ccn(Cc2ccccc2F)n1)c1ccc(COc2ccc(Cl)cc2Cl)o1` the inhibition was 4.3% (inactive). With `COC(=O)C(NC(=O)c1ccc(OC)cc1)(Nc1ncc(S(=O)(=O)c2ccc([N+](=O)[O-])cc2)s1)C(F)(F)F` (stereo not given) the inhibition was -3.1% (inactive). With `Cc1ccc(-n2nc3ccc(NC(=O)/C=C/c4ccco4)cc3n2)cc1C` the inhibition was 46.8% (active). For `CCN(CC)S(=O)(=O)c1ccc2c3c(cccc13)C(=O)S2`, the inhibition was 8.1% (inactive). In the case of `COc1ccc(CCNC(=O)CSc2nnc(-c3cccc(F)c3)o2)cc1OC`, the inhibition is reported as 11.2% (inactive). For `Cc1cc(/C=N/NC(=O)CC2(C)OCCO2)c(C)n1-c1ccc(Cl)c(Cl)c1`, the inhibition was -7.1% (inactive). For `Cc1cc(C)cc(OCC(=O)Nc2nc3ccc([N+](=O)[O-])cc3s2)c1`, the inhibition was 21.3% (inactive). In the case of `CCOC(=O)N1CCN(C(c2cccnc2)c2ccc3cccnc3c2O)CC1` (stereo not given), the inhibition is reported as 9.9% (inactive). In the case of `Cc1ccc(-c2csc(NC(=O)Cc3cccs3)n2)cc1C`, the inhibition is reported as 1.5% (inactive). With `O=C(Nc1ncc2c(n1)-c1ccccc1OC2)c1ccc(Cl)cc1` the inhibition was 6.1% (inactive). With `CCOc1ccc(-n2c(N)c(C(=O)NCC3CCCO3)sc2=S)cc1` (stereo not given) the inhibition was -3.3% (inactive). In the case of `O=C(/C=C/Nc1ccccc1)c1cnc(-c2ccccc2)s1`, the inhibition is reported as -1.5% (inactive). For `Cn1c2c(c(=O)n(C)c1=O)[C@@H]1c3c(ccc4ccccc34)OC[C@@H]1CO2`, the inhibition was -9% (inactive). In the case of `COC(=O)c1ccc(S(=O)(=O)N2CCC(c3nc4ccccc4o3)CC2)cc1`, the inhibition is reported as -1.2% (inactive). In the case of `CC(C)(C)Cc1nnc(NC(=O)c2cc(-c3ccccc3)nc3ccccc23)s1`, the inhibition is reported as -0.7% (inactive). With `CCN(CC)CCN1C(=O)C(=O)/C(=C(/O)c2cnn(-c3ccccc3)c2C)C1c1cccs1` (stereo not given) the inhibition was -0.9% (inactive). In the case of `COc1ccc(Nc2ncc(C(=O)N3CCN(c4ccccc4OC)CC3)c3ccccc23)cc1`, the inhibition is reported as 26.1% (inactive). In the case of `COc1ccc(NC(=O)/C(Cl)=C(/Cl)S(=O)Cc2ccc(C)cc2)cn1` (stereo not given), the inhibition is reported as 90.4% (active). With `CCCCNC(=O)CSc1nc2n[nH]c(C)c2c(=N)n1-c1cccc(Cl)c1C` the inhibition was 10.7% (inactive). With `COc1cc(NS(=O)(=O)c2ccc(N/C=C(\C=O)c3nc4cc(Cl)ccc4o3)cc2)nc(OC)n1` the inhibition was -2.6% (inactive). For `CCOc1ccc(C(=O)NC2CCN(C(=O)Nc3ccccc3OC)CC2)cc1`, the inhibition was -14.1% (inactive). In the case of `O=C(CS(=O)(=O)c1cn(Cc2cccc(F)c2)c2ccccc12)N1CCCCC1`, the inhibition is reported as 50.1% (active). For `Cc1cc2cc(CNC(=O)c3cccs3)ccc2[nH]1`, the inhibition was 11.4% (inactive).

Source: PubChem BioAssay AID802 (Columbia University Molecular Screening Center, 2007)
